# Sfp inh = blocks B. subtilis Sfp PPTase activity; Q9F4F7; Biochemical Sfp PPTase activity, qHTS; Potency, µM, inactives show largest response in the series, negative = inhibition, actives largely listed as inhibitors; actives 3.5% (n = 310,000); AID 1490;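 further: the enzyme is Sfp with the accession as filed and its product quenches rhodamine fluorescence; 0% = enzyme reaction without inhibitor and -100% = no enzyme wells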
#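 Reaction rates are the 30-min fluorescence difference (ex 525, em 598 nm) in wells containing 15 nM Sfp, 5 uM rhodamine-CoA and 12.5 uM BHQ-2-YbbR at pH 7.6 with 10 mM MgCl2.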
# JMJD2A Tudor inh = inhibitors of human JMJD2A Tudor domain | AlphaScreen JMJD2A-Tudor / H3K4me3 peptide binding | Potency, µM (doses to about 114 µM), for the others: at the top dose activity change, negative = inhibition, most hits filed as inhibitors | actives 4.4% (n = 390,000) | AID 504339; further: on the % scale 0 is the no-effect control and ±100 the full control effect; nearly all actives have a fitted effect of over 50% in size
# G9a inh = inhibitors of human histone lysine methyltransferase G9a. G9a H3K9 monomethylation, AlphaScreen, 2 h. AID 504332. actives 8.8% (n = 350,000). Potency, µM (highest dose often 102 µM), for the others: at the highest dose activity, negative = inhibition, most hits filed as inhibitors. Q96KQ7; further: on the % scale 0 is the no-effect control and ±100 the full control effect; nearly all actives have a fitted effect of over 75% in size
# Target sequence (Q96KQ7 913-1193 limits assumed): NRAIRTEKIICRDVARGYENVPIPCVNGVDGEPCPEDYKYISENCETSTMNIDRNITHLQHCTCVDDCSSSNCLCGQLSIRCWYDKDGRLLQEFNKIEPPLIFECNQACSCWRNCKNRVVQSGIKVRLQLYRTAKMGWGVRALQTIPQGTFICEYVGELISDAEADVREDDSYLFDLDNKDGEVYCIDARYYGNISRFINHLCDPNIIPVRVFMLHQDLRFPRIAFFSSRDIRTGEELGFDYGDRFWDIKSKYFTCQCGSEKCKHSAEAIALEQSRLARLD
#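 G9a (20 nM) preincubated 15 min RT with compounds, then 500 nM biotinylated H3K9 peptide and 20 uM SAM added; 2 h RT reaction. Monomethyl-H3K9 product detected by AlphaScreen with anti-H3K9me1 antibody, streptavidin donor and anti-rabbit IgG acceptor beads.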
# HP1b binding inh = blocks HP1-beta chromodomain binding to methylated histone tails; P83916; AlphaScreen HP1-beta / biotin-H3K9me3 peptide binding; Potency, µM (series often up to 114 µM), for inactives: at the highest dose activity change, negative = inhibition, hits mostly inhibitors; actives 0.56% (n = 390,000); further: nearly all actives have a fitted effect of over 70% in size
# Target sequence (P83916 whole entry, looked up): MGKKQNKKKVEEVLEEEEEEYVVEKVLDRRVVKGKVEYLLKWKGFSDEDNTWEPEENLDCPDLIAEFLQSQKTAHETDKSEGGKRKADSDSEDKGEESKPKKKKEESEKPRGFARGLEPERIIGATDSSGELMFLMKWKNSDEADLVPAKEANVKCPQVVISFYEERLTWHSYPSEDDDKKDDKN
#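 HP1-beta protein (50 nM final) preincubated 30 min at room temperature with biotinylated H3(1-18)K9me3 peptide (50 nM) in PBS pH 7.4, 0.01% Tween-20, then compound added for 30 min. AlphaScreen streptavidin donor/nickel chelate acceptor beads (10 ug/mL final), 30 min dark, luminescence read.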
# BAZ2B block = blocks human BAZ2B. AlphaScreen BAZ2B-H3K14Ac peptide displacement. Potency, µM (highest dose often 114 µM), for inactives: at the top dose activity change, negative = inhibition, actives largely listed as inhibitors. actives 4.4% (n = 360,000). AID 504333; further: on the % scale 0 is the no-effect control and ±100 the full control effect; nearly all actives have a fitted effect of over 60% in size
#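 AlphaScreen luminescence quantifies BAZ2B engagement of H3K14Ac peptide; the protein and biotinylated peptide are both at 50 nM final, buffer PBS pH 7.4 with 0.01% Tween-20, all steps at room temperature.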
# L3MBTL1 block = inhibitors of human L3MBTL1; actives 0.66% (n = 230,000); AlphaScreen L3MBTL1–H3K9me1 peptide binding; Potency, µM (titrated, usually from 57.1 µM), for the others: at the highest dose activity, negative = inhibition, hits mostly inhibitors; Q9Y468; further: on the % scale 0 is the no-effect control and ±100 the full control effect; nearly all actives have a fitted effect of over 60% in size
#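 L3MBTL1 50 nM + b-AHA-H3(1-15)K9me1 75 nM, 30 min RT; compound added, 30 min RT; streptavidin donor/Ni-chelate acceptor beads 10 ug/mL each final, 30 min RT dark; AlphaScreen read.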
# Numbers without * were called inactive; u = inconclusive; x = not tested or not shown; [ ] = remark or other dose. The list is not random: actives were taken first. Their share in the collection is about 12%. The call rests on the fitted dose curve; in most records, active means well fitted curve in the direction sought with a large enough effect; inconclusive means small, poorly fitted or top-dose-only effect, or another doubt; inactive means no such curve, though single readings can be large; an effect the other way counts as inactive or inconclusive. Potency means the concentration at half of the fitted maximal effect.
SMILES,Sfp inh,JMJD2A Tudor inh,G9a inh,HP1b binding inh,BAZ2B block,L3MBTL1 block
CCN1CCOC(=O)C1CC(=O)Nc1cc(C)cc(C)c1 (stereo not drawn),x,-14.9%,3.55µM*,28.3%,-11.5%,x
COc1ccc(CN(Cc2ccccc2)C(=O)Nc2ccccc2)cc1COc1ccc(NC(C)=O)cc1,x,u,x,16.9%,x,x
Cc1ccc(N2C(=O)c3n[nH]c(C)c3C2c2cccnc2)cc1 (stereo not drawn),6.6%,-6.0%,50.1µM*,33.0%,-7.7%,6.3%
CC1=C(C(=O)NCc2ccc(C)cc2)C2(CCCCC2)OC1=O,x,-27.2%,4.4%[59 µM],-1.1%,9.6%,x
CC1CCN(C(=O)CN(CCc2ccccc2)S(C)(=O)=O)CC1,6.7%,-6.8%,7.2%,28.8%,5.6%,7.9%
Cc1cccc(C(=O)NC(=S)N2CCN(C(=S)NC(=O)c3cccc(C)c3)CC2)c1,30.2%,-19.9%,10.2%[59 µM],-15.2%,4.4%,-9.1%
CCN1CCOC(=O)C1CC(=O)Nc1ccc(C(C)=O)cc1 (stereo not drawn),x,-2.6%,3.16µM*,12.3%,u,x
CCc1nnc(NS(=O)(=O)c2ccc(Nc3ccc([N+](=O)[O-])c4nonc34)cc2)s1,10.8%,u,25.1µM*,u,22.4µM*,u
CC1CCC2(CC1)NC(=O)N(CC(=O)N1CCOCC1)C2=O (stereo not drawn),x,-4.1%,x,15.6%,x,-8.0%
CC(C)C(=O)Nc1c2c(nc3ccccc13)N(C)CC2,11.6%,-15.8%,-4.4%[0.0925 µM],5.4%,-28.1%,-3.1%
COc1ccc(Br)cc1C1NC(c2ccc3c(c2)OCO3)=CC(c2cc(Cl)ccc2O)N1 (stereo not drawn),x,89.1µM*,x,-8.7%,x,x
CCOC(=O)CSc1nnnn1-c1cccc2ccccc12,-2.0%,11.6%,10µM*,74.7%,12.8%,-5.3%
CSc1cccc(NC(=S)Nc2cc(C)ccc2C)c1,0.1%,u,-25.7%,-5.8%,-20.1%,-7.0%
Cc1ccc(S(=O)(=O)NCC23C=CC(O2)C2C(=O)N(c4ccccc4)C(=O)C23)cc1 (stereo not drawn),28.2µM*,u,u,u,7.6%,x
CC1(C(=O)NC(=S)N(CCC#N)c2ccccc2)CC1(Cl)Cl (stereo not drawn),-2.5%,u,28.2µM*,-0.5%,-37.1%,x
CCn1c(C)c(C)c2cc(C(=O)NCC(C)c3ccccc3)ccc21 (stereo not drawn),x,u,-33.1%[59 µM],-8.1%,-37.4%,x
Cc1ccc(C(=O)O)cc1NC(=S)NC(=O)c1ccc(-c2ccc(Cl)cc2)o1,50.1µM*,0.0%[11.4 µM],35.5µM*,1.9%,u,x
O=C(c1ccc(Cl)c(Cl)c1)N1CCC(=O)N(C(COCc2cccc(C(F)(F)F)c2)Cc2ccccc2)CC1 (stereo not drawn),3.3%,-14.3%,50.1µM*,27.9%,-26.9%,-13.8%
Cc1cccc(C(=O)NCC(=O)N2CCCC2)c1,24.1%,-9.0%,25.3%,56.8%,-2.3%,x
NS(=O)(=O)c1ccc(Nc2ccccc2)c([N+](=O)[O-])c1,26.6%,-26.4%,u,1.4%,u,-7.7%
CC(=O)N(C1CC(C)C(C#N)(C#N)C1(C#N)C#N)N(C)C (stereo not drawn),10µM*,-17.5%,12.6µM*,20.4%,-9.6%,0.9%
COc1ccc2[nH]c(C)c(CCNC(=S)Nc3ccc(F)cc3)c2c1,13.9%,u,56.2µM*,-8.2%,x,x
COc1ccc2oc(C(=O)OCc3nnc(-c4ccccc4)o3)c(C)c2c1,x,-1.4%,11.5%[12.7 µM],23.6%,-3.0%,-7.8%
Clc1cccc(CN2CCN(c3ncccn3)CC2)c1Cl,-27.5%,20µM*,x,u,u,5.2%
O=C(O)c1ccc(CSc2nnc(-c3ccco3)o2)cc1,7.2%,-9.2%,-23.9%,41.1%,12.1%,x

# Screening data: PubChem, National Center for Advancing Translational Sciences (NCATS)
